Bioassay records deposited in PubChem BioAssay by National Center for Advancing Translational Sciences (NCATS).
Cycloheximide cs – affects cycloheximide protein synthesis inhibition readout, counter-screen | cell reporter, cycloheximide protein synthesis inhibition counterscreen | max response, % | AID 2314 | 300,000 compounds, 12% hits; in the data active = max response mostly above about 13%, no sharp cut-off; inactive = mostly below about 14%; also: read at 38.3 µM for the half of the compounds with a filed dose; 0% is about no effect
AmpC no deterg – AmpC beta-lactamase inhibition without detergent. P00811. AmpC nitrocefin hydrolysis, absorbance 480 nm, 0.0001% Triton. Potency, µM (titrated, usually from 57.1 µM), for the others: at the highest dose activity change, negative = inhibition, usual class: inhibitors. 330,000 compounds, 0.52% hits. AID 485341;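 also: potency is read from the fitted curve at half-maximal effect; plate controls were no compound for no effect and no enzyme for full effect; nearly all actives have a fitted effect of over 20% in size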
Target sequence (P00811 whole entry, looked up): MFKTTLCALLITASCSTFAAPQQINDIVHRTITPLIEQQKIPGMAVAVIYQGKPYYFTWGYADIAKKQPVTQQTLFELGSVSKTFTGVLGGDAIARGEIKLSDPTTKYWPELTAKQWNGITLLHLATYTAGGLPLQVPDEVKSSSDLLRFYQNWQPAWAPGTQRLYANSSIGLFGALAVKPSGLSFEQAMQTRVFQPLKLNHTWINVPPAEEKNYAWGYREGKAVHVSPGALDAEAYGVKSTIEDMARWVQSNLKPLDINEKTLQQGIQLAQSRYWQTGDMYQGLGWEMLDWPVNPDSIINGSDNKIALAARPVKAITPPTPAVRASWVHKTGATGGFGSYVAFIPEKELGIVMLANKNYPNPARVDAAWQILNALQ
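AmpC (5.3 nM in the dispensed reagent) in 20 mM phosphate pH 7.0 with 0.01% (detergent screen) or 0.0001% Triton X-100 was preincubated with compounds for 15 min at room temperature. Nitrocefin was then added from an 800 uM solution, and hydrolysis was followed at 480 nm.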
Shiga inhibitor – inhibitors of Shiga toxin in Vero cells; Vero cells, Shiga toxin protein synthesis inhibition reporter; inhibition, % at 38.7 µM; 290,000 compounds, 9.2% hits; AID 2315; in the data active = inhibition mostly above about 28%, no sharp cut-off; inactive = mostly below about 43%; also: 0% is about no effect
NS1 inh – influenza NS1 inhibition | Potency, µM (doses to about 46.1 µM), for inactives: top-dose activity, positive = more growth | 270,000 compounds, 0.4% hits | AID 2326; calls by dose curve; also: potency is read from the fitted curve at half-maximal effect; actives are rising curves; nearly all actives have a fitted effect of over 50% in size
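OD600 was taken as the measure of yeast growth restored by compound in an NS1-expressing S. cerevisiae strain. Cells had been washed out of glucose medium and diluted 1:100 into galactose -URA medium, pH 6.0.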
AmpC inh detg – AmpC beta-lactamase inhibition with detergent present; 370,000 compounds, 0.041% hits; P00811; AmpC hydrolysis of nitrocefin, absorbance 480 nm, 0.01% Triton; Potency, µM (highest dose often 114 µM), without a hit: top-dose activity change, negative = inhibition, actives largely listed as inhibitors; AID 485294;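 also: potency is read from the fitted curve at half-maximal effect; 0% = no-compound wells and -100% = no-enzyme wells; nearly all actives have a fitted effect of over 25% in size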
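20 mM phosphate pH 7.0 + 0.01% (detergent screen) or 0.0001% Triton X-100; 5.3 nM AmpC reagent; cpd preinc 15 min RT; nitrocefin (800 uM stock) to start; A480 q20 s × 4 min; Activity was normalised to no-enzyme and no-compound control wells.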
An asterisk follows results filed as active; u = inconclusive; x = no result shown; [ ] = dose if it differs, or a comment. This is one part of a sample in which hits are shown more often than they occur. Unless noted, calls follow the shape of the dose curve; as a rule, active = well fitted curve in the direction sought with a large enough effect; inconclusive = small, poorly fitted or top-dose-only effect, or another doubt; inactive = no such curve, though single readings can be large; an effect the other way counts as inactive or inconclusive.

SMILES	Cycloheximide cs	AmpC no deterg	Shiga inhibitor	NS1 inh	AmpC inh detg
CCOC(=O)Cc1csc(NC(=O)C(C)(C)CC)n1	31*	-5%	51*	3%	-1%
CCc1nnc(NC(=O)Nc2ccccc2OC)s1	35*	-24%	91*	-19%	u
Cc1cc(OC(F)F)ccc1NC(=O)Nc1ccc2c(c1)OCO2	-2	2%	15	6%	2%
O=C(N/N=C/c1ccc([N+](=O)[O-])cc1)c1[nH]ncc1Br	47*	-21%	82*	x	3%
O=S(=O)(CCc1nnc(-c2ccc(Br)cc2)o1)c1ccc(Cl)cc1	-7	-15%	-14	-8%	-6%
CCOc1ccc(Oc2ccc(NS(=O)(=O)c3cc(C(=O)O)ccc3Cl)cc2)cc1	x	-25%	x	x	u
O=C(CSc1nc2ccccc2o1)N/N=C/c1ccc(O)c(O)c1	22*	-42%	31*	13%	-10%
O=C(NCC1CCCO1)c1csc2c1CCCCC2 (stereo not drawn)	11	-9%	7	-8%	2%
O=C(NC(=O)c1ccccc1)Nc1ccc(-c2cnco2)cc1	32*	-15%	63*	-4%	4%
COc1ccccc1N/C(N)=N/c1nc(CSc2ccc(C)cc2)cc(=O)[nH]1	-4	14µM*	-6	11%	u
CCn1c(SCCC(=O)O)nnc1-c1cccnc1	-2	-20%	10	-3%	-19%
C[N+](C)(N)Cc1nc(-c2ccc(Cl)cc2)no1	x	x	x	-3%	x
Cc1ccc(NC(=O)/C=C/c2ccco2)nc1	34*	-11%	78*	-4%	-1%
O=C(CN(c1ccc(F)cc1)S(=O)(=O)c1ccc2c(c1)OCCO2)Nc1ccccc1	20*	-39%	30	9%	-3%
O=C(Nc1cccc(Cl)c1)NC1CCCCC1	38*	-28%	91*	-19%	1%
CSC1=N/C(=C\c2cccnc2)C(=O)N1c1ccccc1	27*	-3%	24	2%	u
Cc1cc(-c2nc3cccnc3s2)ccc1NS(=O)(=O)c1cccs1	48*	-21%	138*	19%	-3%
COc1ccc(NC(=O)C(C)Sc2ccccc2)cc1 (stereo not drawn)	55*	-19%	88*	-15%	3%
COc1ccc(Br)cc1C1Nc2cccc3cccc(c23)N1	30*	-28%	x	29%	-16%
COc1ccc(-c2nc3ccccc3s2)cc1NC(=O)c1cc(OC)c(OC)c(OC)c1	x	x	x	x	24%
Cc1c(/C(O)=C2/C(=O)C(=O)N(CCN3CCOCC3)C2c2ccccn2)cnn1-c1ccccc1 (stereo not drawn)	28*	55%	50*	2%	-7%
COc1ccc(Nc2ccc3cc(S(=O)(=O)N4CCCC4)ccc3n2)cc1Cl	x	x	x	x	4%
CCc1ccc(CN(C)C(=O)CCc2nnc(CCc3cccc(OC)c3)o2)nc1	-2	70%	28	1%	-5%
CCOC(=O)c1c(C)[nH]c(C(=O)CN2C(=O)NC3(CCCC3)C2=O)c1C	29*	-3%	52*	0%	-1%
CCCS(=O)(=O)c1nc(S(=O)(=O)c2ccc(C)cc2)c(NC)s1	x	x	x	x	24%
SMILES	Cycloheximide cs	AmpC no deterg	Shiga inhibitor	NS1 inh	AmpC inh detg
O=c1c(S(=O)(=O)c2cccc(Cl)c2)cn(Cc2ccccc2)c2cc(N3CCCCC3)c(F)cc12	x	x	x	x	1%
Cn1c(N)c(S(=O)(=O)NCc2ccccc2Cl)c(=O)n(C)c1=O	-3	-24%	-18	x	0%
Nc1c(C(=O)Nc2ccccc2F)sc2nc3c(cc12)CCCCCC3	x	x	x	x	10%
N/C(=N\OC(=O)COc1ccc2ccccc2c1Br)c1cccnc1	16*	-5%[2.29 µM]	103*	1%	-8%
COc1ccc(CNc2nc(-c3ccc(OC)cc3)cc(C(F)(F)F)n2)cc1	x	x	x	x	13%
O=C(CN1CCCCC1)Nc1nnc(-c2ccccc2)s1	20*	-16%	72*	-12%	-15%
COC(=O)C(CC(=O)c1ccc(Cl)cc1)c1ccc(C(C)C)cc1 (stereo not drawn)	37*	0.25µM*	70*	-16%	1%
COc1cc(C=C2C(=O)NC(=O)NC2=O)ccc1OS(=O)(=O)c1ccccc1[N+](=O)[O-]	21	-16%	57*	15%	-12%
C=CCSc1cc(C)nc2c(-c3ccccc3)cnn12	63*	-12%	80*	-9%	3%
Cc1cccn2c(=O)c(C(=O)NCCc3ccccc3)cnc12	x	x	x	x	-1%
N/C(=N\OC(=O)c1cccc(F)c1)c1ccccn1	1	-1%	17	-27%	-2%
Cc1ccc(NC(=O)CC2SCCNC2=O)cc1Cl (stereo not drawn)	23*	-9%	48*	2%	-4%
COc1cc(C2C(C#N)=C(N)OC3=C2C(=O)CCC3)c([N+](=O)[O-])cc1OC (stereo not drawn)	-1	-27%	-1	27%	0%
Cc1ccccc1N1CCN(S(=O)(=O)CC23CCC(CC2NC(=O)C(N)CCS(C)(=O)=O)C3(C)C)CC1 (stereo not drawn)	-2	x	-11	x	x
Cc1ccccc1C(=O)c1c[nH]c(C(=O)N=CN(C)C)c1	-2	-15%	-13	2%	1%
CC(=O)c1cccc(NC(=O)c2cc(-c3ccc(F)cc3)on2)c1	-1	-14%	-5	3%	-12%
Cc1nn(-c2ccccc2)c(Cl)c1CN(C(=O)CCl)c1cccc2ccccc12	12*	47%	-5	-3%	-9%
COc1ccc(C(=O)NNC2=Nc3cccc4cccc2c34)cc1	1	-26%	-17	-2%	-6%
CCn1c(Cn2nnc(-c3ccccc3)n2)nnc1SCC(=O)Nc1cccc(C(C)=O)c1	-3	23%	-12	-5%	-13%
O=C(NCC(=O)N1CCc2ccccc2C1)c1ccccc1Cl	22*	-12%	71*	-4%	2%
O=C(NC(=S)Nc1cc([N+](=O)[O-])ccc1O)c1cccnc1	5	-8%	4	0%	-2%
O=C(Nc1ccc(N2CCOCC2)nc1)c1ccc(Cl)cc1	16*	u	49*	-7%	-3%
COc1ccc(-c2nc(CCNC(=O)c3ccccc3)cs2)cc1OC	x	x	x	x	2%
Cc1nc(OCc2ccccc2)c2sc3nc4c(cc3c2n1)COC(C)(C)C4	3	-7%	-8	10%	-4%
O=C(CSc1nccn1Cc1ccccc1)Nc1ccccc1	18*	0%	33*	5%	-4%
C=CCn1c(SCC(N)=O)nc2scc(-c3ccc(C)o3)c2c1=O	45*	18%	85*	2%	8%
COc1ccccc1NC(=O)c1cc2c(=O)oc3ccc(C)cc3c2s1	x	x	x	x	-1%
